Shown are actives, neighbours in structure and some others; about 2.4% of the full set was active somewhere.
CHRM1 agonist – human M1 muscarinic receptor agonists, primary screen, Fluo-8 calcium fluorescence, CHO-K1 cells, HTS. actives 0.33% (n = 360,000). CHO-K1 hM1, agonist mode; 0% DMSO, 100% acetylcholine EC100. activation, % at 3 µM;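 active = activation above the run's mean compound activation plus 3 SD, cut at about 16% in these data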;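 also: peak over basal fluorescence ratio within a 140 s kinetic read after compound addition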
Target sequence (P11229 whole entry, looked up): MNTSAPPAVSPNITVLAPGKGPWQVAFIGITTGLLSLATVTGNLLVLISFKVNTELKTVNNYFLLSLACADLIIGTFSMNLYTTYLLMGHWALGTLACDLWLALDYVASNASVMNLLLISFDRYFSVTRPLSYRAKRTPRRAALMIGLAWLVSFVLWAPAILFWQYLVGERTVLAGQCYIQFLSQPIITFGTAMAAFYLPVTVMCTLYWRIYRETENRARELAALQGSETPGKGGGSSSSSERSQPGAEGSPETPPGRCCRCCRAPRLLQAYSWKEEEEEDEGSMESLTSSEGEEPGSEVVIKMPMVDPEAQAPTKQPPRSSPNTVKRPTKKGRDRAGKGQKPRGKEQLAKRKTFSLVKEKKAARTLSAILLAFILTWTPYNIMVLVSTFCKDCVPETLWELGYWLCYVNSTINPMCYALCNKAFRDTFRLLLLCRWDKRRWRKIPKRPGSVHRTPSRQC
CHRM1 PAM – human M1 muscarinic receptor positive allosteric modulators, primary screen, CHO-K1 cells, Fluo-8 calcium fluorescence, 1536-well; CHO-K1 hM1, ACh EC20; 0% = ACh EC20, 100% = maximal ACh; actives 0.088% (n = 360,000); activation, % at 3 µM; Muscarinic acetylcholine receptor M1 (Homo sapiens), P11229; in the data active = activation above about 19%, passing the limit was not always enough
CHO-K1 Ca antag – counter-screen for M1 antagonists: effect in parental CHO-K1 cells; ATP-induced calcium, Fluo-8 fluorescence; actives 0.6% (n = 360,000); inhibition, % at 3 µM;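 active = inhibition above a per-plate cutoff, the plate's mean sample inhibition plus 3 SD, cut at about 24% in these data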
M1 PAM parental – nonselective calcium activators in parental CHO-K1 cells, primary screen, counter-screen for M1 PAM project, cell-based, Fluo-8 calcium fluorescence, full deck, 1536-well | ATP EC20; 0% at ATP EC20, 100% at ATP max | activation, % at 3 µM | actives 0.02% (n = 360,000) | AID 602247, 2012;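 active = activation above the run cutoff, the mean activation of all test compounds plus 3 SD, cut at about 40% in these data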;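 also: peak over basal fluorescence ratio in a 140 s read after ATP addition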
M1 antag – human M1 muscarinic receptor antagonists, primary screen, CHO-K1 cells, Fluo-8 calcium fluorescence, 1536-well; CHO-K1 hM1, ACh EC80 antagonist; inhibition, % at 3 µM; actives 1.3% (n = 360,000); AID 588852, 2011;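 active = percent inhibition above its own plate's cutoff, namely the mean of that plate's compound wells plus 3 SD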;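 also: peak over basal fluorescence ratio during 140 s after agonist addition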
CHO-K1 Ca ag – counter-screen for M1 agonists: effect in parental CHO-K1 cells; Fluo-8 calcium fluorescence; scaled to maximal ATP response, vehicle zero; activation, % at 3 µM; actives 0.48% (n = 360,000); AID 602248, 2012; in the data active = activation above about 15%;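 also: untransfected CHO-K1 host cells lacking M1 receptor as counterscreen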
Numbers stand for hits; i = inactive; nt = no result given.

SMILES	CHRM1 agonist	CHRM1 PAM	CHO-K1 Ca antag	M1 PAM parental	M1 antag	CHO-K1 Ca ag
CC1Cc2ccccc2N1C(=O)CN1C(=O)NC2(CCCCC2)C1=O (centres undefined)	i	i	i	i	i	i
COc1ccc(C(=O)C[n+]2ccc3c(c2)nc(-c2ccccc2)n3C)cc1	i	i	i	i	57	i
CN(C)CCCOC(=O)N1c2ccccc2C=Cc2ccccc21	i	i	i	i	95	i
CC(C)C[C@H]1CNC(=S)N1CC1CCN(CCC23CC4CC(CC(C4)C2)C3)CC1	i	i	i	i	87.6	i
CC(C)[C@H](NC(=O)c1ccccc1)C(=O)OCC(=O)c1c(N)n(C)c(=O)n(C)c1=O	i	i	i	i	29	i
Cc1ccc(N(C)S(=O)(=O)c2cccc(C(=O)N(C)Cc3cnn(-c4ccccc4)c3)c2)cc1	i	i	i	i	i	i
CC(C)c1ccc2c(c1)C1(NN=C(c3ccccc3)S1)C(=O)N2 (centres undefined)	i	i	i	i	30	i
CCCN1CCC(=O)N([C@H](CSc2ccccc2)c2ccccc2)CC1	i	i	i	i	i	i
CN(C)CCNC(NC(=O)c1cccs1)C(Cl)(Cl)Cl (centres undefined)	i	i	i	i	i	i
C[N+](C)(C)CCCCCC[N+](C)(C)C	i	i	i	i	i	i
O=C(Nc1nc2ccccc2[nH]1)C1CC1	i	i	i	i	i	i
CCn1nc(C)c(CN2CCCC(CO)(Cc3ccccc3)C2)c1C (centres undefined)	i	i	i	i	i	i
CN1CCN(C(=O)c2ccccc2NC(=O)c2ccccc2Br)CC1	i	i	i	i	i	i
Cc1onc(-c2ccccc2)c1C(=O)NC(=S)NNC(=O)c1ccco1	17.0	i	i	i	i	18.4
CCCn1c(=O)c(C(=O)NCc2ccccc2Cl)c(O)c2ccccc21	i	i	i	i	i	i
Cc1c(C(=O)OCC(=O)N(C)c2ccccc2)oc2ccccc12	i	i	i	i	33.2	i
O=C(NNc1ccccc1[N+](=O)[O-])Nc1cccc(Cl)c1	i	i	i	i	i	i
O=C(Nc1ccc(Cl)c(Cl)c1)c1ccc(Cl)c(Cl)c1	i	i	i	i	37.2	i
O=C1C(Cl)=C(N2CCCCCC2)C(=O)N1c1ccc(Br)cc1	i	i	i	i	i	i
CCC(=O)c1ccc(OCC(O)CN2CCN(C(c3ccccc3)c3ccccc3)CC2)cc1 (centres undefined)	i	i	i	i	69.7	i
CCCCOc1ccc(C(O)C(CN2CCCCC2)c2ccccc2)cc1 (centres undefined)	i	i	i	i	34.7	i
COc1ccc(C(c2c(C)n(C)n(-c3ccccc3)c2=O)c2c(C)n(C)n(-c3ccccc3)c2=O)cc1OC	i	i	i	i	i	i
COc1ccccc1-n1c(O)c(C=NCc2ccccn2)c2ccccc2c1=O	i	i	i	i	i	18
Clc1ccc(-c2csc(-c3cccnc3)n2)s1	i	i	i	i	i	i
Cc1ccc(C)c(S(=O)(=O)N2CCN(c3nc(-c4cccnc4)nc4ccccc34)CC2)c1	i	i	i	i	27	i
SMILES	CHRM1 agonist	CHRM1 PAM	CHO-K1 Ca antag	M1 PAM parental	M1 antag	CHO-K1 Ca ag
O=C(O)C1CCC(CNCc2ccccc2Cl)CC1 (centres undefined)	i	i	i	i	i	i
CCOC(=O)CC1C(=O)NCCN1C(=O)c1cccc(OC)c1 (centres undefined)	i	i	i	i	27.6	i
COc1ccc(OC)c(NC(=O)c2cc(OC(C)=O)cc(C(=O)Nc3cc(OC)ccc3OC)c2)c1	i	i	30.2	i	i	i
CS(=O)(=O)N1CCN(C(=O)c2cc(-c3ccncc3)nc3ccc(Cl)cc23)CC1	i	i	i	i	31	i
O=[N+]([O-])c1ccc(N2CCN(C(=S)NCc3ccc(Cl)cc3)CC2)cc1	i	i	i	i	37	i
COCCN(Cc1ccccc1)C(=O)Cc1ccc(OC)c(S(=O)(=O)N2CCOCC2)c1	i	i	i	i	i	i
CCOC(=O)C1=C(CBr)NC(=O)NC1C (centres undefined)	i	i	i	i	i	i
CC12CCC(=O)N1C(C(=O)N1CCN(S(=O)(=O)c3ccc(F)c(F)c3)CC1)CS2 (centres undefined)	i	i	i	i	i	i
Cc1cccc(N(C(=O)CNC(=O)c2ccco2)C(C(=O)NCC2CCCO2)c2ccccc2)c1 (centres undefined)	i	i	i	i	23	i
C[N+]1(CC#CC(O)(c2ccccc2)c2ccccc2)CCCC1	i	i	i	i	100	i
COc1ccc(CCNC(=O)c2ccc(CN3CCC(Cc4ccccc4)CC3)cc2)cc1	i	i	i	i	i	i
COCOc1cccc(CN2CCC(C)(Oc3ccc(C(C)=O)cc3)C2)c1 (centres undefined)	i	i	i	i	29	i
CC(C)(C)c1ccccc1NC(=O)CN1C(=O)NC2(CCCCCC2)C1=O	i	i	i	i	i	i
COc1ccccc1N(CC1CO1)S(=O)(=O)c1ccc(C)cc1 (centres undefined)	i	i	i	i	i	i
CCOC(=O)c1c(NC(C)=O)sc2c1CCCNC2=O	i	i	26	i	i	i
FC(F)Oc1ccc(-c2c[n+]3c(n2-c2ccccc2)CCCCC3)cc1	i	i	i	i	i	i
CCCCN(C(=O)CSc1nnc(-c2ccc(OC)cc2)n1C(C)C)c1c(N)n(Cc2ccccc2)c(=O)[nH]c1=O	i	i	i	i	i	i
COc1ccc(CCC(C)NC2C3CC4CC(C3)CC2C4)cc1 (centres undefined)	i	i	i	i	99	i
COc1ccc(CCNc2ncnc3c2oc2ccccc23)cc1OC	i	i	44	i	40	i
COc1cc(C=C2C(=O)C=CC2=O)ccc1O	nt	nt	i	43	nt	i
Cc1ccc(O)c(NC(=O)c2ccc3c(c2)C(=O)N(Cc2cccnc2)C3=O)c1	i	i	33	i	i	i
O=C(N/C(=C/c1ccco1)C(=O)N1CCCCCC1)c1ccccc1	i	i	i	i	i	i
O=C(Nc1ccc(Cl)cn1)Nc1ccc(Cl)cn1	i	i	i	i	i	i
C(=C\c1ccccc1)/CN1CCN(C(c2ccnc3ccccc23)c2nnnn2-c2ccc3c(c2)OCCO3)CC1 (centres undefined)	i	i	i	i	i	i
COc1ccc2cc1Oc1ccc(cc1)C[C@H]1c3cc(c(OC)cc3CCN1C)Oc1c(OC)c(OC)cc3c1[C@H](C2)N(C)CC3	i	i	i	i	91	i

Assay outcomes from PubChem.
